Records with an inconclusive call do not appear. Active and inactive are the calls of the source. Rule for the calls, unless noted: active = hit-call score of the fitted dose curve at least 0.9, where 1 is the maximum; inconclusive = response in the unintended direction; inactive = score below 0.9.
Key:
[1] = TOX21_p53_BLA_p2_viability: Viability Assessment in the Tox21 HCT-116 p53 Agonism Beta-lactamase Assay, Phase 2 (AID 2283591);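 note: actives lower the ATP signal meaning cytotoxicity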
How it was run: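 HCT-116 p53-bla cells (4000/well) rested 5 h at 37C, then received compounds in DMSO (217-fold dilution) for 16 h at 37C, 5% CO2. After the CCF4 read, CellTiter-Glo was added; ATP luminescence was read after 30 min at room temperature.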

[2] = biological target: Cellular tumor antigen p53 (Homo sapiens) (UniProt P04637); test: TOX21_p53_BLA_p2_ratio: Tox21 HCT-116 p53 Agonism Beta-lactamase Assay, Ratio, Phase 2 (AID 2283592)
Sequence of Cellular tumor antigen p53 (Homo sapiens) (P04637 whole entry, looked up): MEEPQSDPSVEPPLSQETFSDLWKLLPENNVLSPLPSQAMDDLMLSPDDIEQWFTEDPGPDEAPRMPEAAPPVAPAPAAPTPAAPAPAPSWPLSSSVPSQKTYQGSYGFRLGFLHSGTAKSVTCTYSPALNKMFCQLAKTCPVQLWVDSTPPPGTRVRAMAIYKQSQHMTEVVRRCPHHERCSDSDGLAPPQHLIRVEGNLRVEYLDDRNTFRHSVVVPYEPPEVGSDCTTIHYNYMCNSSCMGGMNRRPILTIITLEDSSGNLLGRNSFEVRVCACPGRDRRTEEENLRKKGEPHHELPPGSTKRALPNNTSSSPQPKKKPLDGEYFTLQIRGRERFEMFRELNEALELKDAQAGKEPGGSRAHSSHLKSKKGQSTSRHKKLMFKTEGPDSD
How it was run: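 HCT-116 cells with p53-responsive beta-lactamase reporter, 4000 cells/well, preincubated 5 h, then compound in DMSO (217-fold dilution) for 16 h at 37C. CCF4-AM substrate 2 h at room temperature; 460/530 nm emission ratio fitted upward versus DMSO.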

[3] = biological target: Cellular tumor antigen p53 (Homo sapiens) (UniProt P04637); test: TOX21_p53_BLA_p3_ratio: Tox21 HCT-116 p53 Agonism Beta-lactamase Assay, Ratio, Phase 3 (AID 2283596)
How it was run: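 HCT116 p53-bla cells (4000/well) given compound in DMSO (217-fold dilution) after 5 h, incubated 16 h at 37C. CCF4-AM substrate 2 h at room temperature; 460/530 nm emission ratio, gain fitted against DMSO.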

[4] = TOX21_p53_BLA_p4_viability: Viability Assessment in the Tox21 HCT-116 p53 Agonism Beta-lactamase Assay, Phase 4 (AID 2283597);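 note: hits lower the luminescence signal meaning cytotoxicity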
How it was run: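 HCT-116 p53-bla cells, 4000/well, dosed after 5 h attachment and incubated 16 h at 37 °C, 5% CO2. Viability from CellTiter-Glo ATP luminescence after 30 min at room temperature, taken after the beta-lactamase read; loss of signal indicates cytotoxicity.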

[5] = biological target: Cellular tumor antigen p53 (Homo sapiens) (UniProt P04637); test: TOX21_p53_BLA_p5_ratio: Tox21 HCT-116 p53 Agonism Beta-lactamase Assay, Ratio, Phase 5 (AID 2283599)
How it was run: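 HCT-116 cells carrying a p53-inducible beta-lactamase reporter were seeded at 4000 cells/well and dosed after 5 h with compound in DMSO (217-fold dilution). After 16 h at 37C, CCF4-AM substrate was added for 2 h, and the 460/530 nm emission ratio was scored as gain-of-signal versus DMSO.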

[6] = TOX21_p53_BLA_p5_viability: Viability Assessment in the Tox21 HCT-116 p53 Agonism Beta-lactamase Assay, Phase 5 (AID 2283600)
How it was run: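 HCT-116 p53 beta-lactamase reporter cells, 4000/well, were exposed to compound (pin transfer, 217-fold dilution) for 16 hours at 37C. Cellular ATP was read by CellTiter-Glo luminescence after 30 min at room temperature.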

[7] = biological target: Cellular tumor antigen p53 (Homo sapiens) (UniProt P04637); test: TOX21_p53_BLA_p4_ratio: Tox21 HCT-116 p53 Agonism Beta-lactamase Assay, Ratio, Phase 4 (AID 2283601)
How it was run: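 HCT116 cells carrying an inducible beta-lactamase reporter were plated at 4000 cells/well, rested 5 h, then exposed to compounds in DMSO (217-fold dilution) for 16 h at 37C. CCF4-AM substrate was loaded 2 h at room temperature; 460/530 nm emission ratio scored gain-of-signal versus DMSO.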

[8] = tested on: Brachyury (BRA) Protein Expression, Deisenroth Lab, TBXT (gene 6862); test: CCTE_Deisenroth_DEVTOX-GLR_legacy_Bra: (Legacy) CCTE's DevTox GLR-Endo Assay Evaluation of Brachyury (BRA) Protein Expression, Deisenroth Lab (AID 2284329; active = hit-call score of the fitted dose curve at least 0.9, where 1 is the maximum; inactive = score below 0.9)
How it was run: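 RUES2-GLR human pluripotent cells differentiated 48 h with two 24-h-interval chemical exposures (1 nM - 200 uM, 10 points); fixed, nuclear-stained, imaged. Bra+ cell percentage (intensity 5x BMAD above pluripotent control median) fitted relative to 0.2% DMSO.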

[9] = CCTE_Deisenroth_DEVTOX-GLR_legacy_CellCount: (Legacy) Viability Assessment in CCTE's DevTox GLR-Endo Assay, Deisenroth Lab (AID 2284331; active = hit-call score of the fitted dose curve at least 0.9, where 1 is the maximum; inactive = score below 0.9); settings: actives raise or lower the signal
How it was run: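 Viability is taken from imaged nuclei counts in fixed RUES2-GLR cultures after 48 h of differentiation under two 24 h-spaced chemical exposures, 10 concentrations from 1 nM to 200 uM, gain or loss versus DMSO baseline.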

[10] = tested on: SRY-box transcription factor 2 (SOX2) Protein Expression, Deisenroth Lab, SOX2 (gene 6657); test: CCTE_Deisenroth_DEVTOX-GLR_legacy_Sox2: (Legacy) CCTE's DevTox GLR-Endo Assay Evaluation of SRY-box transcription factor 2 (SOX2) Protein Expression, Deisenroth Lab (AID 2284346; active = hit-call score of the fitted dose curve at least 0.9, where 1 is the maximum; inactive = score below 0.9)
How it was run: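 RUES2-GLR human pluripotent cells seeded 24 h, then differentiated 48 h in defined media with two chemical doses 24 h apart (10-point, 1 nM–200 uM). Fixed, nuclear-stained, imaged; % Sox2+ cells (>5x BMAD over endoderm control median), DMSO-subtracted, fitted upward.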

[11] = tested on: Brachyury (BRA) Protein Expression, TBXT (gene 6862); test: CCTE_Deisenroth_DEVTOX-GLR_Endo_BRA: CCTE's DevTox GLR-Endo Assay Evaluation of Brachyury (BRA) Protein Expression, Deisenroth Lab (AID 2284417; active = hit-call score of the fitted dose curve at least 0.9, where 1 is the maximum; inactive = score below 0.9)
How it was run: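 Read-out: BRA+ cell count divided by total cell count by high-content imaging (5 fields per well), expressed relative to 0.2% DMSO solvent control. RUES2-GLR cells dosed twice over a 48 h differentiation; concentrations 1 nM - 200 uM.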

[12] = CCTE_Deisenroth_DEVTOX-GLR_Endo_CellCount: Viability Assessment in CCTE's DevTox GLR-Endo Assay, Deisenroth Lab (AID 2284420; active = hit-call score of the fitted dose curve at least 0.9, where 1 is the maximum; inactive = score below 0.9)
How it was run: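 RUES2-GLR pluripotent cells seeded 24 h, then differentiated 48 h in defined media with two chemical exposures 24 h apart. Nuclei counted by high-content imaging; 10-point 1 nM–200 uM series; percent change versus 0.2% DMSO.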

[13] = tested on: SRY-box transcription factor 17 (SOX17) Protein Expression, Deisenroth Lab, SOX17 (gene 64321); test: CCTE_Deisenroth_DEVTOX-GLR_Pluri_SOX17: CCTE's DevTox GLR-Pluri Assay Evaluation of SRY-box transcription factor 17 (SOX17) Protein Expression, Deisenroth Lab (AID 2284427)
How it was run: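 RUES2-GLR pluripotent cells were induced toward endoderm over 48 h and received two compound doses 24 h apart, in a 10-point series from 1 nM to 200 uM. The percentage of SOX17+ cells among total cells was measured by high-content imaging and reported minus the 0.2% DMSO control.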

PGR (gene 5241) [14] = biological target: PGR (gene 5241) (UniProt P06401); test: TOX21_PR_BLA_Followup_Antagonist_ratio: Tox21 HEK293 Progesterone Receptor (PR) Antagonism Beta-lactamase Follow-Up Assay, Ratio (AID 2283934);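 note: PR-UAS-bla HEK293T cells stimulated with 1 nM R5020 agonist for 16 hr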
Sequence of PGR (gene 5241) (P06401 whole entry, looked up): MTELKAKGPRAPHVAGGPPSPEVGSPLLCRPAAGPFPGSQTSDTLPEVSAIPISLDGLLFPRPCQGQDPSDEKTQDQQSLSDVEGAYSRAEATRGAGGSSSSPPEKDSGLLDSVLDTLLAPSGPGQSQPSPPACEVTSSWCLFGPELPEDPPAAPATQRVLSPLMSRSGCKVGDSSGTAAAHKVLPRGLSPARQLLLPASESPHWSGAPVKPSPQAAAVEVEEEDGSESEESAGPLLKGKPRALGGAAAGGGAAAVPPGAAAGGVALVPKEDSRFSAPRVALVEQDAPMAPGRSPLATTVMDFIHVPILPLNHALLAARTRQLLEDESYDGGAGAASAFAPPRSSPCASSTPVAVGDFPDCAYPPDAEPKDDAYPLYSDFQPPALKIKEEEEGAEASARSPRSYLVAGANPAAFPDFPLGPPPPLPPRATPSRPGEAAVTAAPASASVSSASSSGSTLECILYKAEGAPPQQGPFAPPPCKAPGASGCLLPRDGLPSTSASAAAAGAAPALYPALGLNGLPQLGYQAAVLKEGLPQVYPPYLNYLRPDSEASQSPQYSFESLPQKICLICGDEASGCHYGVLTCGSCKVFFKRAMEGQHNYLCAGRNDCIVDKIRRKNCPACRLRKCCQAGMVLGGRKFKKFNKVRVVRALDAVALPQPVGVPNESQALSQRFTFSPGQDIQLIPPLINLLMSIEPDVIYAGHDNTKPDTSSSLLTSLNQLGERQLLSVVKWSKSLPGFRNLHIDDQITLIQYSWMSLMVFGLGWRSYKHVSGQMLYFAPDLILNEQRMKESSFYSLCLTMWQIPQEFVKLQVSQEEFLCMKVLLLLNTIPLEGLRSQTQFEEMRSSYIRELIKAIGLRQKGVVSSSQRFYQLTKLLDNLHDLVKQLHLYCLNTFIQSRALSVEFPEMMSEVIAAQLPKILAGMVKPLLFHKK
How it was run: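 Antagonist mode used 1 nM R5020 (final) as agonist on a beta-lactamase reporter line in HEK293T cells. Activity was taken from the substrate cleavage ratio after 16 hr exposure.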

[15] = TOX21_PR_BLA_Followup_Agonist_viability: Viability Assessment in the Tox21 HEK293 Progesterone Receptor (PR) Agonism Beta-lactamase Follow-Up Assay (AID 2283935);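 note: signal loss means lower viability so actives are cytotoxic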
How it was run: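 Multiplexed viability counter-screen: ATP-coupled luciferase signal measured after 30 min at room temperature, following 16 hr compound treatment of PR-UAS-bla HEK293T cells grown in charcoal-stripped serum.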

[16] = TOX21_PR_BLA_Followup_Antagonist_viability: Viability Assessment in the Tox21 HEK293 Progesterone Receptor (PR) Antagonism Beta-lactamase Follow-Up Assay (AID 2283936);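 note: hits lower the luminescence signal meaning cytotoxicity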
How it was run: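 PR-UAS-bla HEK293T cells (3,000/well, 2% charcoal-stripped FBS) given compound plus R5020 agonist, 16 h at 37C. CellTiter-Glo added after bla read, 30 min at room temperature; luminescence loss indicates cytotoxicity.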

PGR (gene 5241) [17] = biological target: PGR (gene 5241) (UniProt P06401); test: TOX21_PR_LUC_Followup_Antagonist: Tox21 HEK293 Progesterone Receptor (PR) Antagonism Luciferase Follow-Up Assay (AID 2283938);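 note: curve fitted upward as signal gain over DMSO baseline despite antagonist label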
How it was run: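 HEK293-PR-A-luc cells, 3,000/well, preincubated 5 h at 37C before compound addition in DMSO; 16 h compound exposure at 37C. ONE-Glo luciferase luminescence read after 30 min at room temperature, fitted relative to DMSO baseline.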

[18] = TOX21_PR_LUC_Followup_Antagonist_viability: Viability Assessment in the Tox21 HEK293 Progesterone Receptor (PR) Antagonism Luciferase Follow-Up Assay (AID 2283940)
How it was run: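 Cellular ATP, measured with luciferase-coupled CellTiter-Glo, served as the viability endpoint after HEK293-PR-A-luc cells were exposed to test compounds for 16 h at 37C.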

[19] = TOX21_PR_LUC_Followup_Agonist_viability: Viability Assessment in the Tox21 HEK293 Progesterone Receptor (PR) Agonism Luciferase Follow-Up Assay (AID 2283941);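 note: loss of signal means cytotoxicity so actives lower viability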
How it was run: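 Luminescent ATP quantitation (CellTiter-Glo) serves as the read-out; a drop flags cytotoxic compounds. Cells are HEK293-PR-A-luc grown in 10% charcoal-stripped FBS, plated 3,000/well, and exposed to compound for 16 h.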

Measured: AC50

O=c1[nH]c(=O)n([C@H]2C[C@H](O)[C@@H](CO)O2)cc1Br
active: [8] 11.7 µM | [9] 10.2 µM | [10] 14.4 µM | [11] 32.8 µM | [12] 10.2 µM
inactive: [1] | [2] | [3] | [4] | [5] | [6] | [7] | [13]

NCCNCCO
inactive: [1] | [2] | [3] | [4] | [5] | [7]

C1CCC2OC2C1 (configuration not stated)
inactive: [1] | [2] | [3] | [4] | [6] | [7]

CCOC(=O)CC(=O)c1cc(F)c(Cl)nc1Cl
inactive: [1] | [2] | [3] | [4] | [6] | [7]

c1ccc2c(c1)CCc1ccccc1N2
inactive: [1] | [2] | [3] | [4] | [5] | [7] | PGR (gene 5241) [14] | [15] | [16] | PGR (gene 5241) [17] | [18] | [19]

C[C@@H](O)[C@H]1C(=O)N2C(C(=O)O)=C(S[C@@H]3CN[C@H](C(=O)N(C)C)C3)[C@H](C)[C@H]12
inactive: [1] | [2] | [3] | [4] | [6] | [7]

COS(=O)(=O)C(F)(F)F
inactive: [1] | [2] | [3] | [4] | [6] | [7]

Nc1ccc(S(=O)(=O)NCc2ccccc2)cc1
inactive: [1] | [2] | [3] | [4] | [6]

CCCCC(=O)O[C@]1(C(=O)CO)[C@H](C)C[C@H]2[C@@H]3CCC4=CC(=O)C=C[C@]4(C)[C@@]3(F)[C@@H](O)C[C@@]21C
inactive: [1] | [2] | [3] | [4] | [6] | [7]

CC(=O)N[C@H]1[C@H]([C@H](O)[C@H](O)CO)OC(C(=O)O)=C[C@@H]1N=C(N)N
inactive: [1] | [2] | [3] | [4] | [6] | [7]

O=Cc1cccc(Br)c1
inactive: [1] | [2] | [3] | [4] | [5] | [7]

CCN[C@H]1CN(CCCOC)S(=O)(=O)c2sc(S(N)(=O)=O)cc21
inactive: [1] | [2] | [3] | [4] | [5] | [7]

CNCC[C@@H](Oc1ccccc1C)c1ccccc1
inactive: [1] | [2] | [3] | [4] | [5] | [7]

CN1[C@@H]2CC[C@H]1CC(NC(=O)n1c(=O)[nH]c3ccccc31)C2 (some centres not stated)
inactive: [1] | [2] | [3] | [4] | [5] | [7]

CC(=O)OC[C@H]1O[C@@H](n2ncc(=O)[nH]c2=O)[C@H](OC(C)=O)[C@@H]1OC(C)=O
active: [2] 2.04 µM | [3] 3.15 µM | [7] 2.61 µM
inactive: [1] | [4] | [6]

OC[C@H]1O[C@@H](n2cnc3c2NC=NC[C@H]3O)C[C@@H]1O
inactive: [1] | [2] | [3] | [4] | [6] | [7]

CCC(=O)Oc1ccc2c(c1)CC[C@@H]1[C@@H]2CC[C@]2(C)[C@@H](OC(=O)CC)CC[C@@H]12
inactive: [1] | [2] | [3] | [4] | [6]

Nc1ccncc1N
inactive: [1] | [2] | [3] | [4] | [5] | [7]

C=C(C)C(=O)OCCC[Si](Cl)(Cl)Cl
inactive: [1] | [2] | [3] | [4] | [6] | [7]

CC(C)(O)C(=O)O
inactive: [1] | [2] | [3] | [4] | [5] | [7]

CCCCCCCCCCCC[N+](C)(C)CC(=O)O
inactive: [1] | [2] | [3] | [4] | [5] | [7]

CO
inactive: [1] | [2] | [3] | [4] | [5] | [7]

COc1ccc(C(=O)Nc2ccccc2CCC2CCCCN2C)cc1 (configuration not stated)
inactive: [1] | [2] | [3] | [4] | [6]

C[C@@H]1NC(=O)[C@@H](N)CNC(=O)[C@H](C2CCNC(N)=N2)NC(=O)/C(=C/NC(N)=O)NC(=O)[C@H](CNC(=O)C[C@@H](N)CCCN)NC1=O (some centres not stated)
inactive: [1] | [2] | [3] | [4] | [6] | [7]

CN=C(NC#N)NCCSCc1csc(N=C(N)N)n1
inactive: [1] | [2] | [3] | [4] | [5] | [7]

CC(CCC(=O)O)C(=O)O (configuration not stated)
inactive: [1] | [2] | [3] | [4] | [5] | [7]

Cc1occc1S
inactive: [1] | [2] | [3] | [4] | [5] | [7]

Source: PubChem BioAssay (EPA / NIEHS)
